Screening data (PubChem)
The sample as a whole holds a higher share of hits than the screen did.
mcGAS MS inh: blocks mouse cGAS cGAMP production | Q8C6L5 | recombinant mouse cGAS, cGAMP by RapidFire MS | inhibition, % at 12.5 µM | 130,000 tested, 0.18% active;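 active = inhibition of cGAS enzyme activity at or above 60%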;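 also: enzyme stimulated by 45 bp dsDNA with ATP and GTP substrates; cGAMP share of summed cGAMP plus half ATP and half GTP signals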
Target sequence (Q8C6L5 whole entry, looked up): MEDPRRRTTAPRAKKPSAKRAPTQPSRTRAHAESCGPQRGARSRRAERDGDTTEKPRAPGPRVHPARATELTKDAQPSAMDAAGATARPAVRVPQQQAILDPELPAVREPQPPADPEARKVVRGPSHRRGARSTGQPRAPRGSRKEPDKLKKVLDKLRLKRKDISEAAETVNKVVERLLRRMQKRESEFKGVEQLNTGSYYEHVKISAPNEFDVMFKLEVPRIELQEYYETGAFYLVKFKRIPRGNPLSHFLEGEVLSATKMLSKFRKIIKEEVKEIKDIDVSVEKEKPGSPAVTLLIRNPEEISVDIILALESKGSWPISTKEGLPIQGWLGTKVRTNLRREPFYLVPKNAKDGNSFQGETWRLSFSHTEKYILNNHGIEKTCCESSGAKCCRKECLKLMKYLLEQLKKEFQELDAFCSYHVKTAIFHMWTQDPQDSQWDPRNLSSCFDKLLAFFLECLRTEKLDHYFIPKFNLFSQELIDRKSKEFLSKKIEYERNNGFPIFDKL
The depositor's hits bear a star; ! = not active in a repeat.

SMILES	mcGAS MS inh
Cc1nc(CC(=O)N(CCN2CCCC2)Cc2ccccc2)cs1	-4.2
Cc1ccc(C(C)NC(=O)Nc2ccc(C#N)c(Cl)c2)o1 (stereo unspecified)	-6.9
Brc1ccc2n1CCN=C2c1cccnc1	0.9
O=C(O)CCN1C[C@H](c2ccccc2)[C@@H]2[C@H]1C1CCN2CC1	-2.7
CNc1ncccc1C(=O)N1CCC2(CCN(C)C2)CC1	-5.2
CCc1nnc(C(C)N2CCN(C(=O)COc3ccc(Cl)cc3)CC2)o1 (stereo unspecified)	1.1
CC1C(c2ccccc2)=NOC(C)(C(=O)c2ccc(Br)cc2)N1O (stereo unspecified)	3.2
Cc1ncc(CN2[C@@H]3CC[C@H]2CNC(=O)C3)[nH]1	-6.6
O=C1Nc2ccccc2C12CCN(Cc1ccnn1-c1ccccc1)CC2	-19.2
CCCCCCC(C)OC(=O)COc1ccc(Cl)cc1Cl (stereo unspecified)	-7.9
Cc1ccc(C)c(Cn2cccc(C(=O)Nc3cccc(C)c3C)c2=O)c1	-11.1
[N-]=[N+]=CC(=O)OCC(N)C(=O)O (stereo unspecified)	-3.6
O=C(O)COc1ccc(Cl)cc1Cl	95.7*
Oc1cc(Cl)ccc1Oc1ccc(Cl)cc1Cl	-18.4
COc1ccc(CCNCc2ccc(C)s2)cc1	-4.9
CC(C)(C)C(=O)NC1CCSC1=O (stereo unspecified)	76.0*
ClC(Cl)=C(c1ccc(Cl)cc1)c1ccc(Cl)cc1	-2.6
O=C(O)COc1cc(Cl)c(Cl)cc1Cl	98.2*
CN1CCN2CCN(C(=O)c3ccc4nnnn4c3)CC2C1=O (stereo unspecified)	-11.3
CC1=C(O)C(=O)C=C2C1=CC=C1[C@@]2(C)CC[C@@]2(C)[C@@H]3C[C@](C)(C(=O)O)CC[C@]3(C)CC[C@]12C	-6.6
c1cc2c(s1)C1CCCCC1OC21CN2CCC1CC2 (stereo unspecified)	-1.7
Cc1nnnn1CCCN1CCC2(CC1)C(=O)Nc1ccccc12	-19.8
CCOc1nc(NC(C)C)nc(N2CC3CC(C2)c2cccc(=O)n2C3)n1 (stereo unspecified)	3.2
CCOP(OCC)C(Nc1ccccc1)c1ccccc1 (stereo unspecified)	1.3
C1CCC(CN(C2CCCC2)C2CC2)OC1 (stereo unspecified)	1.6
SMILES	mcGAS MS inh
COc1ccccc1[C@@H]1CN(C(=O)c2ccn(C)n2)[C@@H]2C3CCN(CC3)[C@@H]21	-42.7
CNC(C)Cc1c2c(cc3c1CCC3)CCC2 (stereo unspecified)	-3.4
O=c1c(O)c(-c2ccc(O)c(O)c2)oc2c(O)c(O)cc(O)c12	92.7*
O=C(O)CCCO	-3.6
CCOP1(=O)Oc2ccccc2OCCOCCOCCOc2ccccc2O1	-7.0
CCC(C)(C)C(=O)NC1CCSC1=O (stereo unspecified)	5.5
O=C(O)c1ccccc1-c1c2cc(Br)c(=O)cc-2oc2[c]([Hg])c(O)c(Br)cc12	98.7*!
CC(=O)OCC1=C(C(=O)O)N2C(=O)[C@@H](NC(=O)CCCC(N)C(=O)O)C2SC1 (stereo partly specified)	73.3*!
Oc1c(Cl)c(Cl)c(Cl)c(Cl)c1Cl	98.3*
O=C(O)COc1ccccc1	7.0
